Drawing on PubChem BioAssay (EPA / NIEHS), this text covers AC50 and outcome for nine molecules.

Experiment [1] can be described thus: CCTE_Mundy_HCI_Cortical_Synap_Neur_Matur_BPCount: CCTE's Synaptogenesis and Neurite Maturation Assay in rat cortical cells for Branch Point Count, Mundy Lab (AID 2284211; active = hit-call score of the fitted dose curve at least 0.9, where 1 is the maximum; inactive = score below 0.9). In short, it runs like this:
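In this multiplexed morphology assay, cortical cells from rat receive chemicals at DIV 7 and are fixed at DIV 12, then immunostained and imaged; branch points are counted, with DMSO as baseline.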

Experiment [2] is described as follows: CCTE_Mundy_HCI_Cortical_NOG_NeuriteCount: CCTE's Neurite Outgrowth Assay in rat cortical cells for Neurite Count, Mundy Lab (AID 2284212; active = hit-call score of the fitted dose curve at least 0.9, where 1 is the maximum; inactive = score below 0.9;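 also: cells fixed about two days after chemical exposure began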). Summed up: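 Rat cortical primary cells; compound added 2 h post-plating, 1/10 dilution of working solution. Anti-betaIII-tubulin/AF488 ICC; ArrayScan neurite count vs DMSO.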
A short description of experiment [3]: CCTE_Mundy_HCI_Cortical_Synap_Neur_Matur_NeuriteCount: CCTE's Synaptogenesis and Neurite Maturation Assay in rat cortical cells for Neurite Count, Mundy Lab (AID 2284222; active = hit-call score of the fitted dose curve at least 0.9, where 1 is the maximum; inactive = score below 0.9;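 as to outcome: exposure from day 7 to day 12 in vitro with readout at day 12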). In short, it runs like this: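 Primary rat cortical cells were plated, treated with AraC at DIV 5, then exposed to chemicals from DIV 7 through DIV 12. After fixation and immunostaining for MAP2 and synaptophysin, imaging quantified neurites, with DMSO as the negative control.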

A short description of experiment [4]: CCTE_Mundy_HCI_hNP1_Pro_ResponderAvgInten: CCTE's Proliferation Assay in human neuroprogenitor cells, Mundy Lab (AID 2284224). Summed up:
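Proliferation was scored as BrdU labelling intensity in human neural progenitors derived from WA09 embryonic cells, measured 26.25 hours after chemical dosing. Activity was fitted relative to DMSO.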

Experiment [5] can be described thus: CCTE_Mundy_HCI_Cortical_NOG_NeuronCount: CCTE's Neurite Outgrowth Assay in rat cortical cells for Neuron Count, Mundy Lab (AID 2284236).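 Also: neurons counted by imaging betaIII-tubulin and Hoechst stained cortical cells; cells exposed to compound for about 48 hours before fixation.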 In short, it runs like this: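 Read-out: neuron number by high-content imaging of betaIII-tubulin (Alexa Fluor-488) and Hoechst-labelled rat primary cortical cells.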
Experiment [6] in a line: CCTE_Mundy_HCI_hNP1_Casp3_7: CCTE's Caspase-Glo 3/7 Assay in human neuroprogenitor cells for Apoptosis, Mundy Lab (AID 2284240; active = hit-call score of the fitted dose curve at least 0.9, where 1 is the maximum; inactive = score below 0.9). Summed up:
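Apoptosis is scored by activated caspase-3/7 luminescence in WA09-derived neural progenitor cells, measured 26.5 h after chemical dosing. Values represent gain of signal relative to DMSO vehicle.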

Experiment [7] in a line: CCTE_Mundy_HCI_Cortical_Synap_Neur_Matur_NeuronCount: CCTE's Synaptogenesis and Neurite Maturation Assay in rat cortical cells for Neuron Count, Mundy Lab (AID 2284242).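 As to AC50: neuron number from Hoechst nuclei and MAP2 staining by high-content imaging; hits reduce neuron count versus DMSO baseline.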 In short, it runs like this: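 Rat cortical cultures; AraC DIV 5; chemical dosing + media change DIV 7 to DIV 12 (288.33 h readout). Fix, Hoechst, anti-MAP2/anti-synaptophysin immunostain; HCI neuron count vs DMSO baseline.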

A short description of experiment [8]: IUF_NPC5_oligodendrocyte_differentiation_120hr: Leibniz Research Institute for Environmental Medicine (IUF) 120-hour Oligodendrocyte Differentiation Assay (NPC5) (AID 2284304).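 Also: primary human fetal neural progenitor spheres plated to migrate and differentiate; share of O4-positive cells among Hoechst nuclei found by CNN image analysis.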 In short, it runs like this:
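Human primary NPC neurospheres migrating and differentiating on laminin for 120 h under continuous compound exposure (serial dilution, solvent control). Endpoint: percent O4+ oligodendrocytes among Hoechst nuclei, detected by CNN image analysis, with DMSO as negative control.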

Experiment [9] is described as follows: CCTE_Mundy_HCI_iCellGluta_NOG_NeuriteLength: CCTE's Neurite Outgrowth Assay in iCellGluta cells for Neurite Length, Mundy Lab (AID 2284318). In short, it runs like this: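 Automated high-content imaging of betaIII-tubulin (Alexa Fluor-488) and Hoechst-stained cells gave neurite length, normalized to the DMSO baseline.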
Experiment [10] can be described thus: IUF_NPC1_cytotoxicity_72hr: Cytotoxicity Assessment at 72 hours in the Leibniz Research Institute for Environmental Medicine (IUF) Neural Progenitor Cell Proliferation Assay (NPC1) (AID 2284332).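 Also: rising LDH signal means more cytotoxicity.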 Summed up:
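LDH in supernatant, resazurin→resorufin fluorescence (RFU), 72 h exposure, no re-dosing. Cells: primary hNPC spheres, one per well, EGF+FGF medium, 37C/5% CO2, pH 7.2-7.6. Fit: positive direction vs baseline and dynamic range.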

Experiment [11] in a line: CCTE_Mundy_HCI_iCellGluta_NOG_NeuronCount: CCTE's Neurite Outgrowth Assay in iCellGluta cells for Neuron Count, Mundy Lab (AID 2284340).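 Also: cells fixed about 48 h after compound addition.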 In short, it runs like this:
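Neuron count read by automated high-content imaging of Hoechst 33342 and betaIII-tubulin/Alexa Fluor-488 labelling in human iPSC glutamatergic neurons. Activity fitted relative to DMSO.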

Experiment [12] is described as follows: CCTE_Mundy_HCI_iCellGluta_NOG_NeuriteCount: CCTE's Neurite Outgrowth Assay in iCellGluta cells for Neurite Count, Mundy Lab (AID 2284342).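 Also: chemical exposure about 48 hours starting 2 hours after plating.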
Experiment [13] can be described thus: CCTE_Mundy_HCI_hNP1_CellTiter: CCTE's Cell Titer-Glo 2 Assay in human neuroprogenitor cells for Viability, Mundy Lab (AID 2284241).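 As to AC50: a hit is a drop in ATP luminescence versus DMSO meaning reduced viability.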 Summed up: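 Human neural progenitor cells (hNP1, WA09-derived) were plated on poly-L-ornithine/laminin and grown 40 to 44 hours at 37 °C, 5% CO2 before chemical addition. Twenty-four hours later, ATP was measured by CellTiter-Glo luminescence; loss of signal versus DMSO indicates reduced viability.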
(ATP-based viability assays read luminescence as a measure of living cells.)

Experiment [14] in a line: IUF_NPC4_neurite_area_120hr: Leibniz Research Institute for Environmental Medicine (IUF) 120-hour Neuronal Morphology Assay for Neurite Area (NPC4) (AID 2284305). In short, it runs like this: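 Neurite area (pixels, nuclei excluded) of TUBB3-positive neurons from hNPC spheres differentiating 5 days under continuous exposure at 37 C, 5% CO2. High-content imaging; loss of signal versus DMSO control across 7 concentrations.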

Experiment [15] can be described thus: CCTE_Harrill_HTTr_CellCount_MCF7: CCTE's Cell Proliferation Assessment for the High-Throughput Transcriptomics (HTTr) Platform, Harrill Lab (AID 2284012).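 Also: count of Hoechst-stained nuclei per well by high-content imaging in MCF-7 cells; cells exposed to compound for six hours; intended direction is loss of nuclei count meaning fewer cells.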 In short, it runs like this:
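Readout: Hoechst nuclear count by high-content imaging. MCF-7, 8-point dilution series, 6 h exposure. Bidirectional fit vs DMSO baseline.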

Experiment [16] can be described thus: UKN5_HCS_SBAD2_cell_viability: Viability Assessment in the University of Konstanz (UKN) Leist Lab Neurite Outgrowth Assay in human iPSC-derived immature Dorsal Root Ganglia Neurons (UKN5) (AID 2284056; active = hit-call score of the fitted dose curve at least 0.9, where 1 is the maximum; inactive = score below 0.9). In short, it runs like this: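 iPSC-derived immature peripheral neurons (SBAD2) seeded on Matrigel with CHIR99021, SU5402 and DAPT, dosed 1 h later for 24 h. Viability from Hoechst H-33342 and calcein-AM live staining, high-content imaging; bidirectional fit versus DMSO.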

The nature of experiment [17]: UKN5_HCS_SBAD2_neurite_outgrowth: University of Konstanz (UKN) Leist Lab Neurite Outgrowth Assay in human iPSC-derived immature Dorsal Root Ganglia Neurons (UKN5) (AID 2284070; active = hit-call score of the fitted dose curve at least 0.9, where 1 is the maximum; inactive = score below 0.9). To be noted: actives raise or lower the signal. Summed up:
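Cryopreserved SBAD2 peripheral neurons were seeded at 100.000 cells/cm2 in N2-S/KSR medium containing CHIR99021, SU5402 and DAPT, then exposed to compounds for 24 h. Neurite area from calcein-AM high-content imaging was fitted bidirectionally against DMSO.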

A short description of experiment [18]: UKN4_HCS_LUHMES_neurite_outgrowth: University of Konstanz (UKN) Leist Lab Neurite Outgrowth Assay in human LUHMES cells (UKN4) (AID 2284206; active = hit-call score of the fitted dose curve at least 0.9, where 1 is the maximum; inactive = score below 0.9). The following applies: actives raise or lower the signal. In short, it runs like this: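 Read-out: calcein-AM neurite area by high-content fluorescence imaging, with Hoechst H-33342 viability counterstain, after 24 h chemical exposure of day-2 differentiated LUHMES cells. Activity fitted bidirectionally against DMSO baseline.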

The nature of experiment [19]: UKN4_HCS_LUHMES_cell_viability: Viability Assessment in the University of Konstanz (UKN) Leist Lab Neurite Outgrowth Assay in human LUHMES cells (UKN4) (AID 2284232; active = hit-call score of the fitted dose curve at least 0.9, where 1 is the maximum; inactive = score below 0.9). In short, it runs like this:
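Day-2 differentiated LUHMES, 30000 cells/well, dosed ~30 min–2 h post-seeding; 24 h treatment incl. staining; Hoechst H-33342 + calcein-AM at 23.5 h; HCS imaging; DMSO-normalized, bidirectional fit.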

As usually defined, the AC50 is the midpoint of the concentration-response curve, whichever way the signal moves.

Inconclusive results are not listed. Calls of active or inactive are those of the source. The calls were made as follows, unless noted: active = hit-call score of the fitted dose curve at least 0.9, where 1 is the maximum; inconclusive = response in the unintended direction; inactive = score below 0.9. Starred links: 1 amine or outer side, 2 acyl side, 3 side chain; linkers in the order of their positions; H or OH if unused. Positions of bridges follow the written chain, without caps; N, C: chain ends. Non-standard residues stand in square brackets, D forms with d. Residues, ends and D or L forms follow the SMILES beside them. Adda = CO[C@@H](Cc1ccccc1)[C@@H](C)/C=C(C)/C=C/[C@H](N[*:1])[C@H](C)C(=O)[*:2]; dAsp(3S-Me) = C[C@H](C(=O)[*:3])[C@@H](N[*:1])C(=O)[*:2]; d(γGlu) = O=C(O)[C@@H](CCC(=O)[*:2])N[*:1]; NMeDha = C=C(NC)C(=O)O

For `CC1(C)C(C=C(Cl)c2ccc(Cl)cc2)C1C(=O)OC(C#N)c1ccc(F)c(Oc2ccccc2)c1` (configuration not stated), the AC50 was 50 µM (active) in experiment [1], 39.1 µM (active) in experiment [2], 67.3 µM (active) in experiment [9] and 74.1 µM (active) in [12]. For the same molecule, the result in [3], in [4], in [5], in experiment [6], in experiment [7] and in experiment [8] was inactive. The molecule was classed as inactive in experiment [10] and in experiment [11].
With `CCOP(=O)(OCC)SCSC(C)(C)C`, the molecule was classed as inactive in experiment [1], in experiment [3], in [6], in [13], in experiment [8] and in experiment [10]. Further, the outcome in experiment [11] was inactive. Also, the half-maximal activity concentration (AC50) in experiment [2] was 75.4 µM (active); in experiment [5] it was 84.1 µM (active); in experiment [9], 9.83 µM (active); in experiment [12] it was 21.9 µM (active).
For `CC1(C)C(C=C(Cl)Cl)C1C(=O)O[C@H](C#N)c1cccc(Oc2ccccc2)c1` (some centres not stated), the AC50 in [1] is 12.8 µM (active); in experiment [2], 80 µM (active); in experiment [3] it was 12.3 µM (active); in experiment [4], 23.3 µM (active); in experiment [6], 29.3 µM (active); in experiment [7] it was 10.1 µM (active). For the same molecule, the AC50 in experiment [8] was 1.32 µM (active). For the same molecule, the outcome in experiment [5], in [13], in [14], in experiment [9], in [10] and in experiment [11] was inactive. In addition, the molecule was classed as inactive in [12].
As to `CC(C)(C)OOC(C)(C)C#CC(C)(C)OOC(C)(C)C`, in [15], the result was inactive.
In the case of `[O-][Cl+3]([O-])([O-])O`, the result in [16], in experiment [17], in experiment [18], in [19], in experiment [8] and in [14] was inactive. The molecule was called inactive in experiment [10].
In the case of `CC1(C)[C@H](C=C(Cl)Cl)[C@H]1C(=O)OCc1c(F)c(F)cc(F)c1F`, the half-maximal activity concentration (AC50) is 9.4 µM (active) in experiment [1]; 80.1 µM (active) in [2]; 11.9 µM (active) in experiment [3]; 22 µM (active) in experiment [4]; 50 µM (active) in [5]; 26.7 µM (active) in experiment [6]. Further, the AC50 in experiment [13] was 23.2 µM (active); in [7] it was 8.94 µM (active); in experiment [9] it was 18.1 µM (active); in experiment [11], 21.7 µM (active); in [12] it was 19.9 µM (active). For the same molecule, in [10], the molecule was called inactive.
For `C=C1C(=O)N[C@H](C)C(=O)N[C@H](CC(C)C)C(=O)N[C@@H](C(=O)O)[C@H](C)C(=O)N[C@@H](CCCN=C(N)N)C(=O)N[C@@H](/C=C/C(C)=C/[C@H](C)[C@H](Cc2ccccc2)OC)[C@H](C)C(=O)N[C@@H](C(=O)O)CCC(=O)N1C` (R[Adda][d(γGlu)][NMeDha][dA][dL][dAsp(3S-Me)]-OH; lactam N-7), the molecule was called inactive in experiment [15].
On to `C[C@H](N)Cc1ccccc1`, for which the call in [1], in experiment [2], in experiment [3], in [5], in experiment [6] and in [13] was inactive. For the same molecule, in experiment [7], the AC50 is 0.0436 µM (active).
For the molecule `CCOP(=S)(OCC)SCS(=O)C(C)(C)C` (configuration not stated), the molecule was classed as inactive in experiment [1], in [2], in experiment [3], in [4], in experiment [6] and in experiment [13]. Further, the call in [8], in [14], in experiment [9], in [10], in [11] and in experiment [12] was inactive.
